Consider two compounds from PubChem BioAssay AID504437 (Emory University Molecular Libraries Screening Center, 2011).

Among all 2,100 compounds or so, about 940 (45%) were called active.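 Rule for the calls: active = mean of three repeat readings of reporter signal inhibition above a set limit (cut at about 70% in these data); inactive = the rest.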 The set was probably picked from earlier hits. Only a selection was taken, and actives are over-represented in it overall.

A short description of the test: CHOP promoter reporter blockers, replicate testing – cell-based, confirmation (AID 504437).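 Note: 0% = tunicamycin plus vehicle and 100% = wells lacking tunicamycin.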 The note with it: CHO-CHOP promoter luciferase reporter, tunicamycin-induced, luminescence; at 10 µM; hits give high values. A general note: A reporter such as luciferase makes a cellular process visible.
As usually defined, the inhibition is the relative decrease from the control value, in per cent. Regarding `O=C(CSC1c2ccccc2-c2ccccc21)N/N=C/c1ccccc1`, the inhibition was 70.5% (active). The result for `CCCCCCN=C(CC)c1c(O)n(CCCC)c(=O)[nH]c1=O` reads 118% (active).
